Sm TGR block: inhibitors of Schistosoma mansoni thioredoxin glutathione reductase; Q962Y6; purified TGR, DTNB reduction, TNB absorbance 405 nm; AID 485364; 360,000 compounds, 3% hits; Potency, µM (titrated, usually from 114 µM), for the others: at the highest dose activity change, negative = inhibition, usual class: inhibitors; also: potency is read from the fitted curve at half-maximal effect; % is scaled to controls: 0 for no effect and ±100 for the full control effect; nearly all actives have a fitted effect of over 60% in size
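TGR 20 nM + NADPH 100 uM (dispensed conc.), cpd preinc 15 min RT; start with NADPH (500 uM addition) then DTNB (15 mM addition). Kinetic TNB absorbance, 405 nm filter. Four-parameter Hill fit across titration.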
SARS PLP yeast: inhibitors of SARS-CoV papain-like protease in yeast; S. cerevisiae expressing SARS-CoV PLpro, growth rescue; 330,000 compounds, 0.19% hits; Potency, µM (titrated, usually from 32.9 µM), inactives show top-dose activity, positive = growth rescue, usual class: activators; calls by dose curve; also: potency is read from the fitted curve at half-maximal effect; 0% is about no effect; nearly all actives have a fitted effect of over 55% in size
HCMV inh: inhibitors of human cytomegalovirus; HFF cells, HCMV-luciferase reporter, 72 h; active compounds read low; 410,000 compounds, 4.5% hits; activity change, negative = inhibition, % at 57.5 µM; in the data active = activity change below about -60%; inconclusive = no clear call, values can overlap the other calls; inactive = above about -39%; also: % is scaled to controls: 0 for no effect and ±100 for the full control effect
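Human foreskin fibroblasts infected with luciferase-reporter HCMV at MOI 1 PFU/cell, compounds at two doses. Luciferase measured 72 h post infection; normalized to buffer-only basal and Salinomycin (10uM) controls.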
Pf growth 48h: P. falciparum growth inhibition at 48 hours (one generation); P. falciparum luciferase growth in erythrocytes, 48 h; Potency, µM (series often up to 28.7 µM), without a hit: at the highest dose activity change, negative = inhibition, hits mostly inhibitors; 310,000 compounds, 5.9% hits; AID 504832; also: potency is read from the fitted curve at half-maximal effect; % is scaled to controls: 0 for no effect and ±100 for the full control effect
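Luminescence readout; reporter = integrated firefly luciferase in P. falciparum. RBC culture at 2% hematocrit, 0.1% parasitemia final, 37 C/5% CO2; decreased signal taken as growth inhibition.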
Pf growth 96h: P. falciparum growth inhibition at 96 hour, primary screen for plastid delayed-death inhibitors. P. falciparum luciferase reporter growth, 96 h. Potency, µM (highest dose often 28.7 µM), without a hit: at the top dose activity change, negative = inhibition, most hits filed as inhibitors. 320,000 compounds, 6.9% hits. AID 504834; also: potency is read from the fitted curve at half-maximal effect; % is scaled to controls: 0 for no effect and ±100 for the full control effect
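P. falciparum expressing integrated firefly luciferase grown in erythrocytes (2% hematocrit, 0.05% parasitemia final) with compounds for 96 hours at 37 C, 5% CO2. Growth inhibition read as loss of luminescence after adding luciferase detection reagent.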
HCV inhibitor: inhibitors of hepatitis C virus infection. Huh7.5.1 HCVcc-Cre infection, luciferase reporter, 44 h. Potency, µM (highest dose often 41.8 µM), inactives show top-dose activity change, negative = inhibition, usual class: inhibitors. 340,000 compounds, 3.4% hits; also: potency is read from the fitted curve at half-maximal effect; % is scaled to controls: 0 for no effect and ±100 for the full control effect
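A cell-based infection assay in which seeded cells (1,000 per well) receive test compound after 4 h, are inoculated with HCVcc-Cre at approximately 0.5 moi, and are incubated 44 h before luminescence detection.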
Active calls of the source: *; ! = not active in a repeat; [ ] = another dose, or the depositor's remark. In the library only some 15% were active in any assay of this set; here they are far more common. Unless noted, calls follow the shape of the dose curve; as a rule, active = well fitted curve in the direction sought with a large enough effect; inconclusive = small, poorly fitted or top-dose-only effect, or another doubt; inactive = no such curve, though single readings can be large; an effect the other way counts as inactive or inconclusive.

Screening COc1ccc2nc(NC(=O)C3CCN(S(=O)(=O)c4cccnc4)CC3)sc2c1 returned Sm TGR block 0%, SARS PLP yeast 0%, HCMV inh -22, Pf growth 96h -8% and HCV inhibitor inconclusive.
For CC(=O)c1c(C)n(Cc2ccccc2Cl)c2ccc(O)cc12 the results were Sm TGR block 13%, SARS PLP yeast 1%, HCMV inh -62*, Pf growth 48h -4%, Pf growth 96h inconclusive and HCV inhibitor -24%.
Screening COc1ccccc1-c1ccc(NC2CCCC2)nn1 returned Sm TGR block 2%, SARS PLP yeast -24%, HCMV inh 88, Pf growth 48h 89%, Pf growth 96h inconclusive and HCV inhibitor inconclusive.
Screening CC(C)C(=O)Nc1c(-c2ccccc2)c(=O)c2ccccc2n1C returned Sm TGR block 22%, SARS PLP yeast 1%, HCMV inh 23, Pf growth 48h 45%, Pf growth 96h 18% and HCV inhibitor 9%.
CCOC(=O)C1CCCN(c2nc3ccccc3nc2C(C#N)C(=O)OCC)C1 (centres undefined) was read as Sm TGR block -4%, SARS PLP yeast -1%, HCMV inh 31, Pf growth 48h inconclusive, Pf growth 96h 7.4µM* and HCV inhibitor inconclusive.
`COc1ccc(C(=O)N/N=C/c2c[nH]c3ccccc23)cc1` gave Sm TGR block -1%, SARS PLP yeast 2%, HCMV inh 27, Pf growth 48h 27%, Pf growth 96h -16% and HCV inhibitor 7%.
`Cc1cccc(Nc2nnc(-c3ccc(C)c(S(=O)(=O)NCC4CCCO4)c3)c3ccccc23)c1` (centres undefined) gave Sm TGR block 7% and HCMV inh inconclusive.
Screening CCOC(=O)C(NC(=O)c1ccc(OC)cc1)(OCC1(CC)COC1)C(F)(F)F (centres undefined) returned Sm TGR block -10%, SARS PLP yeast 2%, HCMV inh 20, Pf growth 48h 13µM*, Pf growth 96h 13µM* and HCV inhibitor 10%.
`O=C(C=Cc1ccco1)c1cc(Cl)ccc1O` gave HCMV inh -33 and HCV inhibitor -8%.
`Cc1ccc(N2C(=O)CC(N(O)C3CC(=O)N(c4ccc(C)cc4)C3=O)C2=O)cc1` (centres undefined) gave Sm TGR block 1%, SARS PLP yeast -5%, HCMV inh 17, Pf growth 48h 9%, Pf growth 96h 26% and HCV inhibitor 19%.
For COc1ccc(-n2cc(CNC3CCN(C)CC3)c(-c3cccc(F)c3)n2)cc1 the results were Sm TGR block -6%, SARS PLP yeast 0%, HCMV inh -39, Pf growth 48h 1.5µM*, Pf growth 96h 55% and HCV inhibitor 11µM*.
Cc1ccccc1CNC(=O)C(=O)NCC(c1ccco1)S(=O)(=O)c1cccs1 (centres undefined) was read as Sm TGR block inconclusive and HCMV inh -22.
`O=S(=O)(c1cccc2cccnc12)N1CCc2ccccc21` gave Sm TGR block 0%, SARS PLP yeast 1%, HCMV inh -63*, Pf growth 48h -17%, Pf growth 96h inconclusive and HCV inhibitor -6%.
COc1ccc(NS(=O)(=O)c2cc(NC(=O)[C@H](C)NC(N)=O)ccc2N2CCCC2)cc1 was read as SARS PLP yeast -5%, HCMV inh -85* and HCV inhibitor inconclusive.
Cc1ccc2onc(CNC(=O)Nc3cc(F)ccc3F)c2c1 was read as Sm TGR block 3% and HCMV inh 4.
Cc1[nH]nc2nc(SCC(=O)NC3CCCCC3)n(-c3ccc(Br)cc3)c(=N)c12 was read as Sm TGR block -11%, SARS PLP yeast -2%, HCMV inh -89*, Pf growth 48h -13%, Pf growth 96h 13µM* and HCV inhibitor inconclusive.
For COc1ccccc1-c1nnc(SCC(=O)Nc2ccc(Cl)cc2Cl)o1 the results were Sm TGR block 3%, SARS PLP yeast -5%, HCMV inh 60, Pf growth 48h 6%, Pf growth 96h 35% and HCV inhibitor -6%.
O=C(N/N=C/c1ccc([N+](=O)[O-])o1)c1cc(-c2ccc(-c3ccccc3)cc2)nc2ccccc12 was read as Sm TGR block inconclusive, SARS PLP yeast -5%, HCMV inh -99*, Pf growth 48h inconclusive, Pf growth 96h inconclusive and HCV inhibitor -52%.
Screening CC(C)c1ccc(OCC(=O)NNC(=S)NC(=O)C2CC2)cc1 returned Sm TGR block 0%, HCMV inh -98*, Pf growth 48h inconclusive, Pf growth 96h inconclusive and HCV inhibitor -26%.
CCCCNc1c(-c2ccc(OC)c(SC(C)CC)c2)nc2cc(C)ccn12 (centres undefined) was read as SARS PLP yeast 15%, HCMV inh -79*! and HCV inhibitor 7.1µM*.
`Cc1cc(Br)ccc1N=C1NC(=O)CS1` gave Sm TGR block 3%, SARS PLP yeast -5%, HCMV inh -19, Pf growth 48h -5%, Pf growth 96h -29% and HCV inhibitor 13%.
Cc1ccc(C(=O)N/N=C\c2ccc[nH]2)cn1 was read as Sm TGR block 0%, SARS PLP yeast 2%, HCMV inh -21, Pf growth 96h 19% and HCV inhibitor 8.9µM*.
`Cc1oc(-c2ccccc2F)nc1CSCC(=O)NC1CCCC1` gave Sm TGR block -29%, SARS PLP yeast 0%, HCMV inh -34, Pf growth 48h 4%, Pf growth 96h 1.5µM* and HCV inhibitor inconclusive.
COc1ccc(-c2cc(-c3ccc(OC)cc3)[nH]n2)cc1 was read as Sm TGR block 9%[11.4 µM], SARS PLP yeast -10%, HCMV inh -1, Pf growth 96h -15% and HCV inhibitor inconclusive.
Screening CCN(CC)S(=O)(=O)c1ccc(NC(=O)c2cccs2)cc1 returned Sm TGR block -13%, SARS PLP yeast 1%, HCMV inh 9, Pf growth 48h -12%, Pf growth 96h inconclusive and HCV inhibitor -21%.
Cc1cccc(CN2C(=O)/C(=C\c3ccc(C(=O)NCCN4CCOCC4)cc3)Sc3ccccc32)c1 was read as Sm TGR block -6%, SARS PLP yeast -5%, Pf growth 48h inconclusive, Pf growth 96h inconclusive and HCV inhibitor inconclusive.
For CC1CCN(c2c(NCC3CCC(C(=O)NC4CCCCCC4)CC3)c(=O)c2=O)CC1 (centres undefined) the results were Sm TGR block 5%, SARS PLP yeast 3%, HCMV inh -30, Pf growth 48h inconclusive, Pf growth 96h inconclusive and HCV inhibitor 17%.
`CN(C)S(=O)(=O)c1cccc(COc2ncnc3c(Cl)cc(Cl)cc23)c1` gave Sm TGR block -12%, SARS PLP yeast -7%, HCMV inh 1, Pf growth 48h -5%, Pf growth 96h 11% and HCV inhibitor -28%.
C[C@H](NC(=O)c1nc[nH]c1C(=O)NCCCCCNC(=O)OC(C)(C)C)c1ccccc1 was read as Sm TGR block 0%, SARS PLP yeast -2%, HCMV inh -36, Pf growth 48h 10µM*, Pf growth 96h 5.2µM* and HCV inhibitor inconclusive.

Bioassay records from PubChem.
